Assay results from PubChem BioAssay (NCI).
Several values for one entry are separate records, joined by “and”; a condition that tells them apart may be missing. Equal values may be shown once. Compounds without any hit were thinned out: in the full panel of roughly 83,000, 20% have a hit.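 Single-dose data. Exposure time 48 hours. Values below 10 considered active.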 Activity calls are given as the source filed them.

Key:
Assay in all cases: NCI-60 one-dose screen, 48 h (100 = growth as untreated, 0 = no growth, -100 = all killed)
Details in all cases: 10 µM unless noted
SK-MEL-2 melanoma = test system: SK-MEL-2 melanoma
EKVX NSCLC = test system: EKVX NSCLC
SN12C renal = test system: SN12C renal
UO-31 renal = test system: UO-31 renal
TK-10 renal = test system: TK-10 renal
ACHN renal = test system: ACHN renal
CAKI-1 renal = test system: CAKI-1 renal
A498 renal = test system: A498 renal
CCRF-CEM leukemia = test system: CCRF-CEM leukemia
MOLT-4 leukemia = test system: MOLT-4 leukemia
SR leukemia = test system: SR leukemia
RPMI-8226 leukemia = test system: RPMI-8226 leukemia
OVCAR-8 ovarian = test system: OVCAR-8 ovarian
OVCAR-5 ovarian = test system: OVCAR-5 ovarian
OVCAR-4 ovarian = test system: OVCAR-4 ovarian
SK-OV-3 ovarian = test system: SK-OV-3 ovarian
IGROV1 ovarian = test system: IGROV1 ovarian
OVCAR-3 ovarian = test system: OVCAR-3 ovarian
HS 578T breast = test system: HS 578T breast
NCI/ADR-RES ovarian = test system: NCI/ADR-RES ovarian

SMILES	growth (SK-MEL-2 melanoma)	growth (EKVX NSCLC)	growth (SN12C renal)	growth (UO-31 renal)	growth (TK-10 renal)	growth (ACHN renal)	growth (CAKI-1 renal)	growth (A498 renal)	growth (CCRF-CEM leukemia)	growth (MOLT-4 leukemia)	growth (SR leukemia)	growth (RPMI-8226 leukemia)	growth (OVCAR-8 ovarian)	growth (OVCAR-5 ovarian)	growth (OVCAR-4 ovarian)	growth (SK-OV-3 ovarian)	growth (IGROV1 ovarian)	growth (OVCAR-3 ovarian)	growth (HS 578T breast)	growth (NCI/ADR-RES ovarian)
CCCCCCCCCCCCC[C@H](O)C[C@H](O)[C@H](C)N	113% [1.25 µM] (inactive)	99.4% [1.25 µM] (inactive)	105% [1.25 µM] (inactive)	112% [1.25 µM] (inactive)	137% [1.25 µM] (inactive)	102% [1.25 µM] (inactive)	110% [1.25 µM] (inactive)	93.7% [1.25 µM] (inactive)	25% [1.25 µM] (inactive)	51.7% [1.25 µM] (inactive)	-35.7% [1.25 µM] (active)	33.2% [1.25 µM] (inactive)	89.7% [1.25 µM] (inactive)	86.1% [1.25 µM] (inactive)	123% [1.25 µM] (inactive)	125% [1.25 µM] (inactive)	133% [1.25 µM] (inactive)	103% [1.25 µM] (inactive)	117% [1.25 µM] (inactive)	85.9% [1.25 µM] (inactive)
COc1cc2ncnc(Nc3ccc(F)c(Cl)c3)c2cc1OCC(=O)N1CCCCC1	88.1% (inactive)	63.5% (inactive)	76.4% (inactive)	43.5% (inactive)	23.9% (inactive)	32.2% (inactive)	44.5% (inactive)	43.5% (inactive)	94.2% (inactive)	73.8% (inactive)	74.6% (inactive)	81.9% (inactive)	89.2% (inactive)	67% (inactive)	71.7% (inactive)	21.3% (inactive)	42.8% (inactive)	73.2% (inactive)	94.4% (inactive)	62.1% (inactive)
Cc1cc(N2CCCCC2)nc(NCc2cc(Nc3ccnc4cc(Cl)ccc34)ccc2F)n1	-42.7% (active)	38.6% (inactive)	-71% (active)	-46.9% (active)	-21.5% (active)	-82% (active)	19.1% (inactive)	-17.3% (active)	-19.2% (active)	-24.8% (active)	-21.3% (active)	-38.9% (active)	-15% (active)	-42.1% (active)	-4.79% (active)	72.6% (inactive)	10.2% (inactive)	-79.5% (active)	14.9% (inactive)	6.86% (active)
O=C(Cn1cc(CN2CCN(c3ccnc4cc(Cl)ccc34)CC2)nn1)Nc1cccc([N+](=O)[O-])c1	97.1% (inactive)	94.4% (inactive)	92.9% (inactive)	63.4% (inactive)	105% (inactive)	87.7% (inactive)	76.4% (inactive)	90.7% (inactive)	33.8% (inactive)	80% (inactive)	33% (inactive)	57.6% (inactive)	74.7% (inactive)	96.4% (inactive)	92.4% (inactive)	76.1% (inactive)	-94.7% (active)	87.9% (inactive)	82.6% (inactive)	100% (inactive)
N#Cc1c(N)nnn1Cc1cc(=O)oc2ccc(O)cc12	117% (inactive)	117% (inactive)	106% (inactive)	90.5% (inactive)	104% (inactive)	106% (inactive)	107% (inactive)	102% (inactive)	93.8% (inactive)	109% (inactive)	95.3% (inactive)	94.1% (inactive)	100% (inactive)	106% (inactive)	110% (inactive)	112% (inactive)	112% (inactive)	113% (inactive)	99% (inactive)	111% (inactive)
CCOC(=O)c1cnn(-c2ccc(S(N)(=O)=O)cc2)c1N	93.6% (inactive)	101% (inactive)	98% (inactive)	64.8% (inactive)	99.6% (inactive)	116% (inactive)	150% (inactive)	70.4% (inactive)	85.3% (inactive)	100% (inactive)	95.5% (inactive)	94.1% (inactive)	102% (inactive)	89.2% (inactive)	103% (inactive)	104% (inactive)	97.9% (inactive)	134% (inactive)	110% (inactive)	96.1% (inactive)
O=C(/C=C\c1ccc(Cl)c(Cl)c1)c1ccccc1	119% (inactive) and 109% (inactive)	89.3% (inactive)	96.1% (inactive) and 104% (inactive)	72.2% (inactive) and 84.2% (inactive)	80.6% (inactive) and 103% (inactive)	95.2% (inactive) and 105% (inactive)	96.7% (inactive) and 89.5% (inactive)	74.1% (inactive) and 77.3% (inactive)	45.5% (inactive) and 91.1% (inactive)	77.4% (inactive) and 103% (inactive)	13.1% (inactive) and 106% (inactive)	-27.3% (active) and 89.4% (inactive)	79.2% (inactive) and 98.9% (inactive)	93.7% (inactive) and 106% (inactive)	88.3% (inactive)	101% (inactive) and 96.4% (inactive)	92.7% (inactive) and 82.4% (inactive)	93.6% (inactive) and 98% (inactive)	111% (inactive)	99.1% (inactive) and 105% (inactive)
COc1ccc(Nc2ncnc3ccc(-c4cncc(NS(C)(=O)=O)c4)cc23)cc1Cl	-4.48% (active)	67.3% (inactive)	38% (inactive)	50.1% (inactive)	18.2% (inactive)	80.4% (inactive)	79.8% (inactive)	7.85% (active)	6.14% (active)	-27.6% (active)	11.2% (inactive)	24.9% (inactive)	46.2% (inactive)	45.1% (inactive)	57.5% (inactive)	21.6% (inactive)	3.39% (active)	15.2% (inactive)	-3.14% (active)	86% (inactive)
C[C@@H]1CC[C@@H]2[C@@H]1[C@H](OC(=O)/C=C/c1ccccc1)[C@]1(c3ccccc3)C[C@@H](NC(=O)CO)[C@@]2(C)O1	107% (inactive)	90.2% (inactive)	86.8% (inactive)	69.7% (inactive)	112% (inactive)	79.1% (inactive)	70.1% (inactive)	-3.59% (active)	99.8% (inactive)	84% (inactive)	90.4% (inactive)	92.2% (inactive)	93.9% (inactive)	98.5% (inactive)	97.2% (inactive)	90.4% (inactive)	102% (inactive)	108% (inactive)	92% (inactive)	93% (inactive)
CC1=CC(C)(C)NC(=S)N1c1ccc(Cl)cc1	101% (inactive) and 94.3% (inactive)	91.5% (inactive) and 106% (inactive)	95.6% (inactive) and 99% (inactive)	82.2% (inactive)	99.7% (inactive) and 98.7% (inactive)	94.7% (inactive) and 99.9% (inactive)	91.6% (inactive) and 97.8% (inactive)	104% (inactive)	105% (inactive) and 89.1% (inactive)	95% (inactive) and 96.8% (inactive)	97.8% (inactive) and 93% (inactive)	100% (inactive)	100% (inactive) and 104% (inactive)	95% (inactive) and 104% (inactive)	103% (inactive)	122% (inactive) and 93.2% (inactive)	96.4% (inactive)	110% (inactive) and 104% (inactive)	102% (inactive) and 113% (inactive)	103% (inactive) and 112% (inactive)
Cc1ccc(Cl)cc1N1CCN(C(=O)[C@@H]2C[C@@H]2c2ccc(F)cc2)CC1	91.7% (inactive)	88.3% (inactive)	98.9% (inactive)	70.9% (inactive)	100% (inactive)	93% (inactive)	69.1% (inactive)	87.2% (inactive)	91.5% (inactive)	78.5% (inactive)	80.4% (inactive)	62.9% (inactive)	90.5% (inactive)	94.4% (inactive)	85.9% (inactive)	90.3% (inactive)	71.1% (inactive)	95.3% (inactive)	90.9% (inactive)	89.7% (inactive)
Cc1ccc(-c2nc(SCC(=O)c3ccc(C#N)cc3)[nH]c(=O)c2C#N)cc1	104% (inactive)	113% (inactive)	108% (inactive)	76.7% (inactive)	99.7% (inactive)	96.1% (inactive)	93.4% (inactive)	105% (inactive)	114% (inactive)	110% (inactive)	-40.6% (active)	123% (inactive)	96.3% (inactive)	94.8% (inactive)	94.5% (inactive)	82.4% (inactive)	99.9% (inactive)	97.9% (inactive)	113% (inactive)	101% (inactive)
NC(N)=NC(N)=NCCCc1ccco1	96.1% (inactive)	113% (inactive)	108% (inactive)	102% (inactive)	86.2% (inactive)	107% (inactive)	96.4% (inactive)	118% (inactive)	101% (inactive)	93.2% (inactive)	110% (inactive)	106% (inactive)	96% (inactive)	114% (inactive)	104% (inactive)	103% (inactive)	99.8% (inactive)	102% (inactive)	109% (inactive)	103% (inactive)
